The nature of assay [1]: E. coli DRC41 culture turbidity changes, primary screen, E. coli filamentation inducer project, strain DRC41, OD650, 48 h (AID 1152).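 Also: E. coli MC1000 strain DRC41 lacking acrAB efflux pump and sulA.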 The settings on record: E. coli DRC41 (acrAB sulA), higher = more signal, called active from +8 up or from −8 down.
Assay [2] in a line: small-molecule binders of probe aLefty1, primary screen, biochemical, small-molecule microarray, 635/667 nm fluorescence (AID 1153).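 Also: score merges spot fluorescence with signal-to-noise ratio from the scanned slide images.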 The settings on record: higher = more signal.
A short description of assay [3]: PSAC antagonists in infected red cells, primary screen, cell-based, P. falciparum Indochina, OD700, 1 h (AID 1154). The settings on record: P. falciparum Indochina infected RBC osmotic lysis, higher = more signal, called active from +8 up or from −8 down.
Assay [4] is described as follows: PSAC antagonists in infected red cells, primary screen, cell-based, P. falciparum Indochina, OD700, 2 h (AID 1155).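 Also: lysis reports solute entry through the parasite surface anion channel PSAC; channel blockers reduce lysis of infected cells.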 Particulars: P. falciparum Indochina infected erythrocytes, osmotic lysis OD700; higher = more signal, called active from +8 up or from −8 down.
Assay [5] can be described thus: osmotic lysis modulators in infected erythrocytes, primary screen, PSAC antagonist project, cell-based, P. falciparum Indochina, OD700, 3 h (AID 1156). The settings on record: higher = more signal, called active from +8 up or from −8 down.
A short description of assay [6]: PSAC antagonists in infected red cells, primary screen, cell-based, P. falciparum Indochina, OD700, 18 h (AID 1157). The settings on record: P. falciparum Indochina infected erythrocytes, osmotic lysis OD700, 18 h; higher = more signal, called active from +8 up or from −8 down.
The nature of assay [7]: modulators of S6 phosphorylation in cells, primary screen, cell-based, A549, cytoblot, luminescence, serum-stimulated (AID 1158).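 Also: serum-stimulated A549 lung adenocarcinoma cells; signal is phosphorylated S6 detected by cytoblot immunostaining with HRP secondary.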 Particulars: A549 phospho-S6 cytoblot, 5 h, higher = more signal.
The target in assay [8] is NADPH oxidase 2 (Homo sapiens) (UniProt P04839). Put plainly: NOX2-dependent H2O2 signal modulators, primary screen, NOX inhibitor project, cell-based, HEK293-NOX2, PMA-stimulated, Amplex Red fluorescence (AID 1159). Also: test concentration not given here. Particulars: 45 min, higher = more signal, called active from +8 up or from −8 down.
Assay [9] addresses NADPH oxidase 4 (Homo sapiens) (UniProt Q9NPH5). Put plainly: NOX4-dependent H2O2 signal modulators, primary screen, NOX inhibitor project, cell-based, HEK293-NOX4, tetracycline-induced, Amplex Red fluorescence (AID 1160). Particulars: 45 min, higher = more signal, called active from +8 up or from −8 down.
Assay [10] concerns the target NADPH oxidase 5 (Homo sapiens) (UniProt Q96PH1). The assay can be described thus: NOX5-dependent H2O2 signal modulators, primary screen, NOX inhibitor project, cell-based, HEK293-NOX5, Amplex Red fluorescence (AID 1161). Particulars: HEK293-NOX5, ionomycin, 45 min, higher = more signal.

Each structure is given as a SMILES string. The source made the active and inactive calls.

Chain of NADPH oxidase 5 (Homo sapiens) (Q96PH1 whole entry, looked up): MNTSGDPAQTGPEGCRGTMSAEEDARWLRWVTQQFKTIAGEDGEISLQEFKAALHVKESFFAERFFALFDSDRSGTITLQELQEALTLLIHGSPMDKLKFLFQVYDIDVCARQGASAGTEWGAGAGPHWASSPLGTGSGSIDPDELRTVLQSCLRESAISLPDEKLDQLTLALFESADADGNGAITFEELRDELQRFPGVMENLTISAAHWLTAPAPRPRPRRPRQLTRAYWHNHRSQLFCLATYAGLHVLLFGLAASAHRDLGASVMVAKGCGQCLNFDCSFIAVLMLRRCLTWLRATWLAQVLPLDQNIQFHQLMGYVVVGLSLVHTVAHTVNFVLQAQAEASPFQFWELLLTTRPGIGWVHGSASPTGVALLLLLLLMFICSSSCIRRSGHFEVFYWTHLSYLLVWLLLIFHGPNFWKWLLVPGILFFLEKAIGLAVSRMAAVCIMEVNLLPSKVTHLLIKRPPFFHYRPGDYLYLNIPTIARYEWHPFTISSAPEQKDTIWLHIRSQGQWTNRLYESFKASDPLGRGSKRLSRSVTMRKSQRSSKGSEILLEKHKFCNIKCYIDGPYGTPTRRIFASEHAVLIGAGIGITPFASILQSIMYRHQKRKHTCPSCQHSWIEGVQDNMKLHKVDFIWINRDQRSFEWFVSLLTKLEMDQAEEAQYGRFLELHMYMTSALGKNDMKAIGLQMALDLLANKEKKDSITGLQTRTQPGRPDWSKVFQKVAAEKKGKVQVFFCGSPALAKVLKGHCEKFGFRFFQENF
Chain of NADPH oxidase 2 (Homo sapiens) (P04839 whole entry, looked up): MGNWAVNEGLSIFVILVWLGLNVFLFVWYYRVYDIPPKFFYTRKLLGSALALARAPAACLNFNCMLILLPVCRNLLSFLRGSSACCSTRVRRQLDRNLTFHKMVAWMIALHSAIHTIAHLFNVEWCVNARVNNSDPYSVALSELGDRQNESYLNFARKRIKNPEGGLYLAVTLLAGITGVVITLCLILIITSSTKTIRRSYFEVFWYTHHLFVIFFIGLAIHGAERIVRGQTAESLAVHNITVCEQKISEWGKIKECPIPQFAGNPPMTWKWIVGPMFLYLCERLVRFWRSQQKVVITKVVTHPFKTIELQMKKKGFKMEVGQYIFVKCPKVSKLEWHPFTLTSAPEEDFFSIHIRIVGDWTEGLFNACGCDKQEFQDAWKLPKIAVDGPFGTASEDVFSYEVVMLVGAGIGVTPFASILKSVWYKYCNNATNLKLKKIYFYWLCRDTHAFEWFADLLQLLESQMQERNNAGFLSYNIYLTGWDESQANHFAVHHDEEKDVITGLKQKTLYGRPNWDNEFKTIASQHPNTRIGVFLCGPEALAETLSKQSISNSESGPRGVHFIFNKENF
Chain of NADPH oxidase 4 (Homo sapiens) (Q9NPH5 whole entry, looked up): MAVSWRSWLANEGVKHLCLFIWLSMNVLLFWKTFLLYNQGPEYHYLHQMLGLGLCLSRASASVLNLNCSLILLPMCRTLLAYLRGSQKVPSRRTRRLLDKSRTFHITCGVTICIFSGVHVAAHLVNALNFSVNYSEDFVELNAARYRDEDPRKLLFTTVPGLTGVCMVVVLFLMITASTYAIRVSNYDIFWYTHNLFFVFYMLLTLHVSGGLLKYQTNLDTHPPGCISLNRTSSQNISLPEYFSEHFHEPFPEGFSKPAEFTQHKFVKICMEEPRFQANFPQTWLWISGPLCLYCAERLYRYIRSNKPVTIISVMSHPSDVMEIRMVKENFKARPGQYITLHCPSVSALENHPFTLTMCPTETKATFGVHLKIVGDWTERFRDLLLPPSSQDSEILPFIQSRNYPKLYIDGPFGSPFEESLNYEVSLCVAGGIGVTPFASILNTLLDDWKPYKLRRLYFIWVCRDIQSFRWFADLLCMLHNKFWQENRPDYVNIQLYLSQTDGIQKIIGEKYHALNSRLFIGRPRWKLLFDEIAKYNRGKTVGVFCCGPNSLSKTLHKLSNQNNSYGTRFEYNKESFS

Regarding `CO[C@H]1COC(=O)CC=C[C@H](C)[C@@H](OC)COC(=O)CC=C[C@@H]1C`, the z-score was 1.32 (inactive) in assay [1]; 1.35 (inactive) in assay [3]; 0.636 (inactive) in assay [4]; 0.357 (inactive) in assay [5]; 0.254 (inactive) in assay [6]; 1.26 in assay [7]. Moreover, the values for the z-score in assay [8], in assay [9] and in [10] were 0.59 (inactive), 1.19 (inactive) and 0.435, respectively. In addition, the composite z-score in assay [2] was 0.0962.
With `COc1ccc([Si](C)(C)[C@H]2[C@H](CC(=O)N(CCO)Cc3ccccc3)O[C@@]3(C(=O)N(C)c4ccccc43)[C@@H]2C)cc1`, the z-score in [1] is 1.28 (inactive); in assay [3], 9.01 (active); in assay [4] it was 0.781 (inactive); in assay [5], -1.12 (inactive); in assay [6], -0.698 (inactive); in assay [7], 0.342. For the same compound, the z-score was -0.246 (inactive) in assay [8], 0.129 (inactive) in [9] and -2.43 in assay [10]. The same compound returned a composite z-score in assay [2] of 0.106.
In the case of `COc1ccc(C(=O)Nc2ccc(CN3C(=O)[C@]4(O[C@H](CCn5cc(CCO)nn5)[C@@H]([Si](C)(C)c5ccc(OC)cc5)[C@@H]4C)c4ccccc43)cc2)cc1`, the z-score in [1] is 0.173 (inactive); in assay [3], 9.37 (active); in assay [4], 2.64 (inactive); in assay [5] it was 1.68 (inactive); in [6], 1.67 (inactive); in assay [7], -0.196. Also, the z-score is 0.844 (inactive) in [8], 0.392 (inactive) in [9] and 3.29 in assay [10]. Moreover, the composite z-score in [2] was determined as 0.0253.
Turning to `CC(C)[Si](OCC[C@H]1O[C@]2(C(=O)N(Cc3ccccc3)c3ccccc32)[C@@H](C)[C@@H]1[Si](C)(C)O)(C(C)C)C(C)C`, the z-score in [1] was 0.65 (inactive); in [3] it was 0.914 (inactive); in assay [4], 0.799 (inactive); in assay [5], 0.226 (inactive); in assay [6] it was 0.403 (inactive); in [7] it was 0.158. In addition, the z-score was 0.999 (inactive) in [8], -0.328 (inactive) in assay [9] and 0.523 in assay [10]. Moreover, the composite z-score in assay [2] was -0.193.
For `O=C1c2ccccc2[C@](Cc2ccccc2I)(C(=O)NCc2ccccc2)[C@H](c2ccc(CO)cc2)N1Cc1ccccc1C(F)(F)F`, the z-score in [1] was 1.73 (inactive); in assay [3], 1.62 (inactive); in assay [4], -0.664 (inactive); in [5], -0.345 (inactive); in assay [6], -1.24 (inactive); in assay [7], 0.524. For the same compound, the z-score in assay [8] is 0.617 (inactive); in assay [9] it was -0.738 (inactive); in [10], 2.32. Further, the composite z-score in assay [2] is -0.103.
With `CC(C)C[C@@H]1NC(=O)[C@H]2C[C@@H](C(=O)NCCCCCC[N+](C)(C)C)[C@@H](c3ccc(O)cc3)N2C1=O`, the z-score in [1] is 0.706 (inactive); in [3], 1.8 (inactive); in assay [4], 0.459 (inactive); in [5] it was -3.67 (inactive); in assay [6], 0.0558 (inactive); in assay [7], -0.496. Also, the z-score in [8] was 1.04 (inactive); in [9], 1 (inactive); in assay [10], -0.306. The same compound yielded a composite z-score in [2] of 0.0502.
Regarding `C=C[C@H](OC)[C@@H](OC(=O)Nc1ccc(SC)cc1)c1ccc(O)c(F)c1`, the z-score is 0.738 (inactive) in [1]; 25.5 (active) in [3]; 8.06 (active) in assay [4]; 1.83 (inactive) in assay [5]; -0.016 (inactive) in [6]; 0.461 in [7]. Besides, the z-score in [8] is -2.96 (inactive); in assay [9], -1.66 (inactive); in assay [10] it was -1.06. In addition, the composite z-score in assay [2] turned out to be 0.0043.
For the compound `NC(=O)NCC#Cc1ccc2c(c1)[C@]1(C(=O)N2)[C@H](C(N)=O)[C@H]2C(=O)O[C@H](c3ccccc3)[C@H](c3ccccc3)N2[C@@H]1c1ccccc1OCCO`, the z-score in assay [1] was -0.925 (inactive); in assay [3] it was 2.15 (inactive); in assay [4], 0.0353 (inactive); in assay [5], -3.88 (inactive); in [6], -0.146 (inactive); in assay [7], -0.128. Further, the z-score in assay [8] was 2.1 (inactive); in assay [9], 1 (inactive); in assay [10], 0.53. The compound further gave a composite z-score in assay [2] of 0.199.
With `CCN1C(C)=C(C(=O)OC)[C@@H](c2ccccc2)N2C(=O)[C@](O)(C(=O)OC)[C@@H](c3ccccc3)C(C(=O)c3ccccc3)=C12`, the z-score in [1] was 0.282 (inactive); in assay [3] it was 1.78 (inactive); in assay [4] it was 0.489 (inactive); in assay [5], 1.16 (inactive); in [6], 0.978 (inactive); in assay [7], 1.3. Besides, the z-score was 0.6 (inactive) in assay [8], 0.828 (inactive) in assay [9] and -0.284 in assay [10]. Further, the composite z-score in assay [2] is -0.142.
Consider `CCc1cccc(NC(=O)O[C@H]2[C@H](OC(=O)Nc3ccccc3)[C@@H](OC(=O)Nc3ccccc3)[C@@H](OC)O[C@@H]2CO)c1`, for which the z-score in assay [1] is 0.172 (inactive); in [3], 5.28 (inactive); in assay [4], 1.13 (inactive); in assay [5], -0.298 (inactive); in assay [6], 0.667 (inactive); in [7], 0.211. For the same compound, the figures for the z-score in [8], in [9] and in assay [10] were -6.71 (inactive), -1.24 (inactive) and -2.35, respectively. The composite z-score in assay [2] amounted to 0.424.
As to `[N-]=[N+]=NCc1ccccc1C[C@@]1(C(=O)N2CCOCC2)N=C(c2ccc(OCCCO)cc2)O[C@@H]1c1ccccc1N=[N+]=[N-]`, the z-score in assay [1] is 0.664 (inactive); in assay [3] it was 30.5 (active); in [4], 27.7 (active); in assay [5], 2.82 (inactive); in assay [6] it was 7.87 (inactive); in [7] it was 1.36. Besides, the z-score was -1.49 (inactive) in assay [8], 0.897 (inactive) in assay [9] and -0.107 in assay [10]. This compound also showed a composite z-score in assay [2] of 1.1.
As to `C=CC[C@@]12N=C(c3ccc(OCCCO)cc3)O[C@@H]1c1ccccc1CN(Cc1ccccc1)C2=O`, the z-score is 0.786 (inactive) in assay [1]; 28.3 (active) in assay [3]; 24.9 (active) in [4]; 3.34 (inactive) in [5]; 2.29 (inactive) in [6]; 0.557 in assay [7]. Also, the z-score in [8] is -1.33 (inactive); in [9], -0.765 (inactive); in [10] it was -1.71. The composite z-score in assay [2] worked out at 0.271.
